From PubChem BioAssay
Values joined by “and” are separate entries in the source; they are usually repeats but may differ in a detail not shown here. Equal entries are not always repeated. Active and inactive are the calls of the source.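 Rule for the calls, unless noted: active = inhibition at or above 50% relative to wild type and mutant plate controls; inactive = inhibition below 50%.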

What was measured:
[1] = inhibitors of TNFa-induced NFkB p65 translocation, primary screen, imaging, HUVEC, MLSMR starter and 10KST1 sets (AID 438;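 active = inhibition above 20% together with a positive visual image hit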;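 note: compound added about 3h40 before a 20 min TNFalpha stimulation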;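 for inhibition: signal is the nuclear over cytoplasmic p65 intensity ratio per well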); conditions: HUVEC TNFa-induced p65 nuclear translocation; cell count: measured here: nuclei count (cytotoxicity indicator), at 2.08 µM; inhibition: at 2 µM, stronger effect = higher value, 0% TNFa-plus-vehicle, 100% no-TNFa wells
[2] = reduction of polyQ htt aggregates in cells – imaging, exon1htt(103Q)mCFP cells, high-content imaging, primary screen (AID 483;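 active = visual image review flags a hit and inhibition of aggregation exceeds 20%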;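 note: compound exposure lasted 3 days before fixation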;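 for nuclei count: percent of the per-plate median nuclei count of sample wells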); conditions: exon1htt(103Q)mCFP cell line, aggregate imaging, at 2 µM; inhibition of aggregation: stronger effect = higher value; nuclei count: measured here: cell count, toxicity
[3] = endothelial E-selectin expression blockers – imaging, HUVEC, immunofluorescence, MLSMR starter and 10KST1 sets, primary screen (AID 487;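 active = visually confirmed hit in the image check and inhibition above 20%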;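 for inhibition: signal is fraction of cell area covered by stained E-selectin grains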;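 for nuclei count: 100% = median nuclei count of all wells on the same plate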); conditions: HUVEC TNFalpha-induced E-selectin immunofluorescence imaging, at 2 µM; inhibition: stronger effect = higher value; nuclei count: measured here: cell number, toxicity
[4] = Primary imaging screen for DUSP6 inhibitors that restore phospho-Erk in transfected HeLa cells, chemical complementation (AID 609;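 active = compounds giving at least 50% inhibition in the cell-based MKP-3 phosphatase rescue imaging test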;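 for inhibition: phospho-Erk level distribution per well compared with pooled transfected vehicle control wells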); conditions: HeLa MKP-3 transfected, phospho-Erk imaging KS statistic, at 10 µM, cells stimulated with TPA for 15 min
[5] = target: Dual specificity protein phosphatase 6 (Homo sapiens) (UniProt Q16828); test: as above; conditions: HeLa MKP-3 transfected, phospho-Erk imaging KS statistic; at 10 µM; stronger effect = higher value; cells stimulated with TPA for 15 min
Dual specificity protein phosphatase 6 (Homo sapiens), sequence (Q16828 whole entry, looked up): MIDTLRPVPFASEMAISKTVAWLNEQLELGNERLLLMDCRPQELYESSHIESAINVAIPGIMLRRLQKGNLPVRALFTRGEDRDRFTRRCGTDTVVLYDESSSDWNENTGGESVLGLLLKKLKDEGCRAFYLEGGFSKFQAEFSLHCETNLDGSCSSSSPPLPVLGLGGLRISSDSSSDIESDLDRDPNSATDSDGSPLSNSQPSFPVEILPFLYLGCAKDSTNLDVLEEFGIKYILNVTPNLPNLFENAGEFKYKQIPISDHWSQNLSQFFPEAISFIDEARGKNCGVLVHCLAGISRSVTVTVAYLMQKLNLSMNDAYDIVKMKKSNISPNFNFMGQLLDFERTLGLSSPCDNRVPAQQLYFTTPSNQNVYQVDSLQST

[6] = target: Voltage-gated potassium channel subunit beta-2 (Rattus norvegicus) (UniProt P62483); test: inhibitors of rat Kvbeta2 reductase activity – biochemical, NADPH fluorescence, primary screen (AID 622;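 active = fluorescence slope higher than the sample average by over 3 SD, cut at about -0.22 in these data, passing the limit was not always enough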;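 note: slope of raw intensity against log time taken from 70 to 1610 s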); conditions: recombinant KvBeta, 4-cyanobenzaldehyde reduction, at 10 µM, stronger effect = higher value
Voltage-gated potassium channel subunit beta-2 (Rattus norvegicus), sequence (P62483 whole entry, looked up): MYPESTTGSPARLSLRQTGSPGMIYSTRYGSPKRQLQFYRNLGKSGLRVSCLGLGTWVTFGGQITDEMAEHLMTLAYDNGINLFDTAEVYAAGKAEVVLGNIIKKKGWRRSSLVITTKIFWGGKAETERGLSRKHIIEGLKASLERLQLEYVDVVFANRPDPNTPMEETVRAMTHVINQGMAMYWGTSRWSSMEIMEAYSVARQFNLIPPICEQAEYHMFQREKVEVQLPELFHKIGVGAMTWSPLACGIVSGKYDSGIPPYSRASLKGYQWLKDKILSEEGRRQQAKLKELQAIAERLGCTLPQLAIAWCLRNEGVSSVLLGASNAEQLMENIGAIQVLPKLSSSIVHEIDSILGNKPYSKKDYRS

[7] = target: Voltage-gated potassium channel subunit beta-2 (Rattus norvegicus) (UniProt P62483); test: enhancers of rat Kvbeta2 NADPH turnover – biochemical, NADPH fluorescence, primary screen (AID 623;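 active = NADPH fluorescence slope more negative than the mean of all samples by about 3 SD, 99.7% confidence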;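 note: fluorescence intensity change per second fitted from 20 to 320 s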); conditions: Recombinant KvBeta, NADPH fluorescence decrease slope, 10 min; at 10 µM; stronger effect = lower value
[8] = target: Alpha-2C adrenergic receptor (Homo sapiens) (UniProt P18825); test: compounds altering alpha2C-coupled GIRK flux – cell-based, HEK293 alpha2C/GIRK1/2, thallium flux, primary screen (AID 624;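 active = fluorescence slope after compound addition differing from the mean of all screened samples at 99.7% confidence, in either direction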;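 note: slope of fluorescence ratio to pre-addition baseline per second over 15 to 24 s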); conditions: thallium flux BTC fluorescence, at 10 µM, actives lie on both sides
Alpha-2C adrenergic receptor (Homo sapiens), sequence (P18825 whole entry, looked up): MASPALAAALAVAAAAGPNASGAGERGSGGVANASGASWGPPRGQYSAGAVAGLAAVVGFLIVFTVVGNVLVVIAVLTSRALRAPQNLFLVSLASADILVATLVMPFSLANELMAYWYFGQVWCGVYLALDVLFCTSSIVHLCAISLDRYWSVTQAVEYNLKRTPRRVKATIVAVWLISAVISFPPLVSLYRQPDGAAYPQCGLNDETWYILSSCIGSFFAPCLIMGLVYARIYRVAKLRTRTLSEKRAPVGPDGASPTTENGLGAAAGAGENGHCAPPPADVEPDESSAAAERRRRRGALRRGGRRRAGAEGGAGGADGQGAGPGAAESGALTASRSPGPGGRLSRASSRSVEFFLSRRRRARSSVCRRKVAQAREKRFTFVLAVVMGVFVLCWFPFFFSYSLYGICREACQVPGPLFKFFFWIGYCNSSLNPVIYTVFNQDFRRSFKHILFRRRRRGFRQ

[9] = target: Muscarinic acetylcholine receptor M4 (Homo sapiens) (UniProt P08173); test: M4-linked GIRK flux change, two-sided – cell-based, HEK293 M4/GIRK, thallium flux, BTC-AM, M4 allosteric agonist project, primary screen (AID 625;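 active = fluorescence slope after compound addition differing from the mean of all tested samples at 99.7% confidence, mostly higher but some lower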;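 note: thallium influx through GIRK channels coupled to M4 in HEK293 cells with BTC-AM dye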); conditions: at 10 µM, actives lie on both sides
Muscarinic acetylcholine receptor M4 (Homo sapiens), sequence (P08173 whole entry, looked up): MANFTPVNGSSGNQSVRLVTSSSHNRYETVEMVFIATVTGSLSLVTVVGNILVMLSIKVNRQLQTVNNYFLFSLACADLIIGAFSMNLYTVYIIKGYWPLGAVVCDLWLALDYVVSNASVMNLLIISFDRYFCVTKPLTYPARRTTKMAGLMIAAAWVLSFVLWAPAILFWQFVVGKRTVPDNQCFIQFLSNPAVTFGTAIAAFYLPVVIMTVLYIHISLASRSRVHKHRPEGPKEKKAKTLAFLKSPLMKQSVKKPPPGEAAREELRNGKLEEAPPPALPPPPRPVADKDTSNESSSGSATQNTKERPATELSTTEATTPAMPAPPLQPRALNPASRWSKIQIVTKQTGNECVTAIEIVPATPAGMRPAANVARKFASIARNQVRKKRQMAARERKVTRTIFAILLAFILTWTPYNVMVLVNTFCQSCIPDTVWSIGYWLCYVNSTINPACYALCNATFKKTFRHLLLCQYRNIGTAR

[10] = inhibitors of larval lipid processing in zebrafish, primary screen, whole organism, PED6 fluorescence, gall bladder and intestine (AID 686;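 active = a full or partial loss of lipid-probe fluorescence in the fish gall bladder, intestine or both, judged by eye; inactive = no fluorescence loss, or compound toxic to the fish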;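 note: larvae 5 to 7 days old with five fish per well; signal comes from phospholipase A2 cleavage of quenched PED6 carried via bile; overnight exposure to compound and PED6 before scoring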); conditions: Zebrafish larvae PED6 lipid processing, fluorescence scoring; screened at 20 µM (by protocol)
[11] = loss of swimming-algae plug formation – whole organism, Chlamydomonas reinhardtii, WT vs cilia-less mutant, absorbance, 96-well, primary screen (AID 463189); conditions: Chlamydomonas reinhardtii gravitaxis, OD600 absorbance, 2 days; at 10 µM; stronger effect = higher value;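 note: 0% = wild type cc124 cells in DMSO and 100% = ciliumless bld1 mutant cells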
[12] = blockers of RIG-like receptor reporter activation – cell-based, Sendai virus stimulus, luciferase, 10K MLSCN set, TLR/RLR signaling modifier project, primary screen (AID 602276;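 active = inhibition at or above 50% at 10 µM; inactive = inhibition below 50%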;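 note: firefly luciferase from ISG56 promoter only with Renilla not read in this screen; 0% = Sendai virus plus DMSO and 100% = medium plus DMSO without virus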); conditions: HEK293 RL24 IRF3 luciferase reporter, at 10 µM, stronger effect = higher value
[13] = TLR3 IRF3 reporter activation blockers – cell-based, poly I:C stimulus, luciferase, 10K MLSCN set, primary screen (AID 602277;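 active = inhibition of the reporter signal at or above 50%; inactive = inhibition below 50%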); conditions: HEK293-TLR3 RL24 IRF3 luciferase reporter, at 10 µM, stronger effect = higher value
[14] = measured here: cell density z-score
[15] = measured here: nuclear c-Myc green intensity z-score
[16] = measured here: nuclear pErk red intensity z-score, stronger effect = higher value

| SMILES | cell count [1] | inhibition [1] | inhibition of aggregation [2] | nuclei count [2] | inhibition [3] | nuclei count [3] | z-score [4, 14] | z-score [4, 15] | z-score [4, 16] | inhibition [5] | fluorescence slope [6] | NADPH fluorescence slope [7] | slope [8] | fluorescence slope [9] | outcome [10] | inhibition [11] | inhibition [12] | inhibition [13] |
| --- | --- | --- | --- | --- | --- | --- | --- | --- | --- | --- | --- | --- | --- | --- | --- | --- | --- | --- |
| CC(C)c1nc(NCC2CCCO2)c(C#N)c2c1COC(C)(C)C2 (configuration not stated) | 354 | -4.5% (inactive) | 6.9% (inactive) | 86.9% | -236% (inactive) | 132% | -0.206 | -0.66 | -0.111 | -8.59% (inactive) | -0.461 (inactive) | -9.6e-05 (inactive) | 0.00432 (inactive) | 0.00335 (inactive) | inactive | -3.7% (inactive) | 20.5% (inactive) | 25.1% (inactive) |
| COc1ccc(/C(O)=C2\C(=O)C(=O)N(c3cc(C)on3)C2c2ccccc2OC)cc1 (configuration not stated) | 515 | -2.7% (inactive) | -8.1% (inactive) | 103% | -21.7% (inactive) | 101% | 1.8 | 0.145 | -0.473 | 19.4% (inactive) | -0.469 (inactive) | -6.5e-05 (inactive) | 0.00564 (inactive) | 0.0068 (inactive) | inactive | -3.34% (inactive) | 8.52% (inactive) | -5.11% (inactive) |
| CN1CCN2c3ccccc3Cc3ccccc3C2C1 (configuration not stated) | 620 | 1.5% (inactive) | 11.1% (inactive) | 113% | -52% (inactive) | 117% | -0.186 | -0.363 | -0.896 | 19.2% (inactive) | -0.574 (inactive) | -3.8e-05 (inactive) | 0.0196 (active) | 0.0128 (active) | inactive | 15.2% (inactive) and 10.4% (inactive) | 12.6% (inactive) | 45.7% (inactive) |
| Cc1cc(NCC2CCCO2)n2c(nc3ccccc32)c1C#N (configuration not stated) | 481 | -3.7% (inactive) | 16.3% (inactive) | 95.7% | -9.7% (inactive) | 113% | -1.71 | 1 | 0.144 | 1.48% (inactive) | -0.356 (inactive) | -1.1e-05 (inactive) | 0.00569 (inactive) | 0.00588 (inactive) | inactive | -17.8% (inactive) | 16.8% (inactive) | 15.3% (inactive) |
| CS(=O)(=O)Nc1ccc([N+](=O)[O-])cc1Oc1ccccc1 | 692 | -0.7% (inactive) | 0% (inactive) | 95.3% | -24.1% (inactive) | 124% | -0.515 | 1.09 | -0.635 | 11.3% (inactive) | -0.557 (inactive) | -3.9e-05 (inactive) | 0.00467 (inactive) | 0.00499 (inactive) | active; no signal in intestine only | 9.15% (inactive) and 12.1% (inactive) | 15% (inactive) | 15.8% (inactive) |
| CCOC(=O)c1ccc(N2C(=O)CC(Sc3nnc(C)s3)C2=O)cc1 (configuration not stated) | 627 | -1.6% (inactive) | -10.1% (inactive) | 98% | -62.1% (inactive) | 104% | 0.196 | -1.44 | -0.8 | -5.81% (inactive) | -0.471 (inactive) | -1.4e-05 (inactive) | 0.0059 (inactive) | 0.00572 (inactive) | inactive | 30.9% (inactive) | 1.68% (inactive) | 7% (inactive) |
| CC(NC(=O)NCCCC(=O)O)(C(F)(F)F)C(F)(F)F | 582 | -3.7% (inactive) | 8.7% (inactive) | 98.1% | -76% (inactive) | 122% | -0.792 | -0.179 | 1.85 | -2.09% (inactive) | -0.428 (inactive) | -1.9e-05 (inactive) | 0.00567 (inactive) | 0.00478 (inactive) | inactive | 11.9% (inactive) | 18.9% (inactive) | 21.7% (inactive) |
| CCN(CC)C(=O)c1sc2nc(-c3cccs3)cc(-c3cccs3)c2c1N | 443 | -1.7% (inactive) | 0.6% (inactive) | 90% | -166% (inactive) | 121% | 1.5 | -1.58 | -0.775 | 9.61% (inactive) | 1.5e-14 (active) | 0 (inactive) | 0.00378 (inactive) | -0.00241 (active) | active; no signal in gallbladder and intestine | 15.5% (inactive) | 20.8% (inactive) | 23.7% (inactive) |
| Cc1cc(C)n(CC2CC(=O)N(c3ccc(Cl)c(Cl)c3)C2=O)n1 (configuration not stated) | 566 | -4.3% (inactive) | -16.2% (inactive) | 104% | -50.6% (inactive) | 139% | 0.432 | -0.507 | 0.03 | 12.8% (inactive) | -0.489 (inactive) | -5.7e-05 (inactive) | 0.0052 (inactive) | 0.00497 (inactive) | inactive | -1.93% (inactive) | -1.21% (inactive) | 6.73% (inactive) |
| CCOC(=O)C1/C(=N\O)CC(C)(O)C(C(=O)OCC)C1c1ccc(N(C)C)cc1 (configuration not stated) | 497 | -1.5% (inactive) | -7.6% (inactive) | 106% | -131% (inactive) | 152% | -0.215 | 1.47 | 0.208 | 1.9e-07% (inactive) | -0.427 (inactive) | -4.6e-05 (inactive) | 0.00546 (inactive) | 0.00445 (inactive) | inactive | 0.652% (inactive) | 10.4% (inactive) | 16% (inactive) |
| O=C(NCc1cccnc1)/C(=N\O)c1ccccc1 | 415 | -4.8% (inactive) | -9.8% (inactive) | 100% | -66.8% (inactive) | 97.2% | 0.444 | 0.0712 | -0.943 | 5.95% (inactive) | -0.424 (inactive) | 1.4e-05 (inactive) | 0.00513 (inactive) | 0.00494 (inactive) | inactive | -9.8% (inactive) | 6.94% (inactive) | 4.43% (inactive) |
| CN1CCN(c2nc3c(c(=O)n(C)c(=O)n3C)n2Cc2cccc3ccccc23)CC1 | 371 | 4.9% (inactive) | 6.9% (inactive) | 109% | -77.4% (inactive) | 102% | -0.546 | -0.191 | 0.82 | -13.1% (inactive) | -0.457 (inactive) | -6.9e-05 (inactive) | 0.00582 (inactive) | 0.0044 (inactive) | inactive | 28.5% (inactive) | 9.16% (inactive) | 19.8% (inactive) |
| Cc1c(NC(=O)c2coc(=O)c(Br)c2)c(=O)n(-c2ccccc2)n1C | 620 | 1.7% (inactive) | 3.9% (inactive) | 101% | 4% (inactive) | 113% | -0.496 | 0.153 | -1.2 | 20.3% (inactive) | -0.46 (inactive) | -2.1e-05 (inactive) | 0.0067 (inactive) | 0.00586 (inactive) | inactive | 14% (inactive) | -5.82% (inactive) | 56.8% (active) |
| CC1(C(=O)CSc2nc3ccccc3s2)CCC(=O)O1 (configuration not stated) | 609 | -11.4% (inactive) | -14.5% (inactive) | 78.9% | -179% (inactive) | 131% | 0.414 | -1.1 | -0.368 | -4.27% (inactive) | -0.471 (inactive) | -0.000167 (inactive) | 0.00616 (inactive) | 0.00529 (inactive) | inactive | 6.36% (inactive) | 6.48% (inactive) | 21.8% (inactive) |
| Cc1nc(Sc2cccn2C)c(C(F)(F)F)c(=O)[nH]1 | 556 | -4.5% (inactive) | 4.3% (inactive) | 96.7% | -64.1% (inactive) | 108% | -1.97 | 0.557 | 2.32 | 1.9e-07% (inactive) | -0.447 (inactive) | -2.3e-05 (inactive) | 0.00534 (inactive) | 0.00695 (inactive) | inactive | 12.2% (inactive) | 13.1% (inactive) | 3.1% (inactive) |
| CCN(CC)CCN1C(=O)C(O)=C(C(=O)c2cccs2)C1c1ccccn1 (configuration not stated) | 503 | 1.8% (inactive) | -4.1% (inactive) | 102% | -7.4% (inactive) | 120% | -0.956 | 0.653 | -1.67 | -0.608% (inactive) | -0.468 (inactive) | -0.000108 (inactive) | 0.00594 (inactive) | 0.0052 (inactive) | inactive | -9.88% (inactive) | 4.53% (inactive) | 12% (inactive) |
| Cc1cc(Cn2ccnc2)c(C)cc1Cn1ccnc1 | 637 | -4.4% (inactive) | 7.9% (inactive) | 100% | -55.4% (inactive) | 124% | -0.00236 | 1.89 | -0.864 | -7.67% (inactive) | -0.463 (inactive) | -0.000121 (inactive) | 0.00445 (inactive) | 0.0041 (inactive) | inactive | 139% (active) | 19.2% (inactive) | 17.7% (inactive) |
| N#Cc1c(N2CCOCC2)nc(N2CCCCC2)c2c1CCN(C1CCCCC1)C2 | 486 | -5.3% (inactive) | 6.4% (inactive) | 102% | -130% (inactive) | 119% | -0.146 | 1.29 | 0.496 | -13.3% (inactive) | -0.442 (inactive) | -0.000108 (inactive) | 0.00466 (inactive) | 0.00444 (inactive) | inactive | 2.06% (inactive) | -1.64% (inactive) | 99% (active) |
| Cc1cc(/C=c2/sc3nc4ccccc4n3c2=O)c(C)n1-c1ccccn1 | 477 | -8.3% (inactive) | -17% (inactive) | 105% | -51.9% (inactive) | 114% | 0.162 | 1.46 | -0.242 | 1.04% (inactive) | -0.436 (inactive) | -8.3e-05 (inactive) | 0.00546 (inactive) | 0.00476 (inactive) | inactive | -7.65% (inactive) | 58.3% (active) | 93% (active) |
